# Test results from PubChem BioAssay.
# “And” between values parts separate entries of the source, which are not always exact repeats. Identical values can stand only once. Results filed as inconclusive are left out. For some assays here: Potency and affinity values are given separately. The source made the active and inactive calls. Unless noted, the rule behind the calls is not given here.
# How the values were obtained:
# [1] = P. berghei load reduction in hepatocytes – cell-based, HepG2, luciferase luminescence, HepG2 viability, primary screen (AID 624349; in the data active = parasite load remaining mostly below about 12%, no sharp cut-off; inactive = mostly above about 10%;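 note: 100% = mean of DMSO negative control wells on the same plate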); conditions: P. berghei liver stage in HepG2, luciferase luminescence, concentration not given here; parasite load remaining: stronger effect = lower value; viability: measured here: HepG2 viability without parasites
# [2] = biological target: 6-phosphogluconate dehydrogenase, decarboxylating (Homo sapiens) (UniProt P52209); assay: inhibition of human phosphogluconate dehydrogenase – biochemical, recombinant enzyme, NADPH absorbance, primary screen (AID 1159550;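 active = at least 20% inhibition of 6-phosphogluconate dehydrogenase activity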); conditions: recombinant 6PGD, NADPH absorbance 341 nm; at 10 µM; stronger effect = higher value
# [3] = biological target: NAD(+) hydrolase SARM1 (Homo sapiens) (UniProt Q6SZW1); assay: blocking NAD cleavage by SARM1 SAM-TIR – cell lysate, NAD-Glo luminescence (AID 1508614;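 active = compound whose remaining NAD level is above about 45 nM, limit read from the data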;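 note: higher remaining NAD means stronger inhibition of SARM1 NADase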); conditions: SAM-TIR HEK293T lysate NADase, at 1 µM, stronger effect = higher value
# [4] = biological target: Mitogen-activated protein kinase 7 (Homo sapiens) (UniProt Q13164); assay: Gal4-ERK5 driven luciferase induction – cell-based, HTS, primary screen (AID 1508626;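 active = luciferase signal above three times the same-plate solvent-only control wells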;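 note: luciferase driven by Gal4-ERK5 fusion binding five Gal4 sites before minimal TATA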); conditions: HeLa Gal4-ERK5 transactivation, 18 h, at 5 µM, stronger effect = higher value
# [5] = biological target: ATP-dependent translocase ABCB1 (Homo sapiens) (UniProt P08183); assay: P-glycoprotein substrate transport blockade – cell-based (AID 377; in the data active = fluorescence slope change above about 50%); conditions: MDR1-expressing cells, fluorescent substrate accumulation slope; stronger effect = higher value; concentration not given here
# [6] = compounds altering viability of human ES cells (AID 493140); conditions: human embryonic stem cell survival screen; stronger effect = higher value;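 note: cells exposed to compounds for four days before counting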
# [7] = tested on: Aerobactin synthetase IucA (Klebsiella pneumoniae, hypervirulent); assay: biochemical IucA inhibition screen of LOPAC library by absorbance (AID 1346212); conditions: IucA enzyme assay, absorbance (OD) readout; stronger effect = lower value; concentration not given here;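 note: 100% = no compound wells and 0% = no enzyme wells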
# [8] = MELAS cybrid and Rieske KO viability enhancers – cell-based, MELAS cybrids, Rieske KO mouse fibroblasts, CellTiter-Glo, primary screen (AID 1508586;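 active = mean z-score across replicates of 1.96 or higher in either the MELAS or the Rieske mutant cell line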;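 note: z relative to plate mean and SD of compound and empty wells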); conditions: low glucose
# [9] = galactose survival enhancers in mitochondrial complex I cybrids – cell-based, galactose medium, ATP luminescence, primary screen (AID 1645843;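 active = z-score of at least 1.8 in each of two replicates, scored against plate mean and spread of sample wells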;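 note: positive z means more ATP and so rescue of galactose-driven cybrid death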); conditions: complex I mutant cybrid cells, 72 h, stronger effect = higher value
# [10] = EMT-state selective cytotoxicity in co-culture – imaging, PC-3E GFP, TEM4-18 mCherry, primary screen (AID 1345086;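 active = compounds killing one labelled cell type while sparing the other, by normalised counts and ratio limits, not self-fluorescent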;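 for all read-outs here: cells exposed to compound for 72 h before imaging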;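 for red/green cell ratio (normalised): normalised mesenchymal count divided by normalised epithelial count so high means epithelial killing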); conditions: PC-3E GFP / TEM4-18 mCherry co-culture, imaging cell counts, at 1 µM; for red/green cell ratio (normalised): actives lie on both sides
# [11] = tested on: Aerobactin synthetase IucA (Klebsiella pneumoniae hvKP1); assay: IucA enzyme inhibition, primary screen, biochemical, Spectrum library (AID 1346200); conditions: malachite green pyrophosphate, A620, at 8 µM, stronger effect = lower value;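 note: 100% = wells without compound and 0% = wells lacking enzyme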
# [12] = viability loss with induced miR-34 in A549 – imaging, A549 dox-inducible miR-34, nuclei and caspase counts, primary screen (AID 1347080;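 active = compounds whose cell count with miR-34 switched on is under 0.7 times the count with it off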); conditions: A549 miR-34 inducible, Hoechst nuclei count, 48 h
# [13] = blockers of polyQ-driven CASP3 activation – cell-based (AID 1583); conditions: polyglutamine-induced caspase-3 activation, cell assay; stronger effect = higher value;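 tested at 10 µM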
# [14] = yeast 75Q aggregation reduction – 75Q-TubU reporter (AID 1593); conditions: Yeast 75Q polyglutamine aggregation reporter
# [15] = restoration of touch response, mutant HTT neurons – whole organism, C. elegans mechanosensory neurons, N-terminal huntingtin (AID 1599); conditions: C. elegans polyQ-huntingtin mechanosensory neurons, stronger effect = higher value
# [16] = blockers of cytochrome c efflux from mitochondria – biochemical, purified mitochondria (AID 1603); conditions: stronger effect = lower value;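 note: mouse liver mitochondria challenged with calcium chloride; signal normalized to the plate average as 100%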
# [17] = polyglutamine aggregate formation blockers (AID 1604); conditions: polyglutamine-induced protein aggregation inhibition assay; stronger effect = higher value; tested at 2.5 µM
# [18] = glutamate transport activators, MN-1 cells, MN-1 cell line (AID 1612); conditions: MN-1 motor neuron cells, stronger effect = higher value;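 note: tested at 1 µM final; 0% = mean of DMSO vehicle wells on each plate; positive means more glutamate uptake than control and negative means less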
# [19] = GFP-Q80 aggregate reduction, neuronal-like cells, cell-based, NGF-treated PC12, GFPQ80 (AID 1614); conditions: PC12 NGF-treated GFP-polyQ80 inclusion reduction;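 note: lower means fewer inclusions and 0 means no inclusions at all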
# [20] = 75Q-TubH aggregate inhibition, S. cerevisiae, yeast (AID 1616); conditions: S. cerevisiae 75Q-TubH polyglutamine aggregation suppression; stronger effect = higher value
# [21] = MELAS cybrid survival, CellTiter-Glo 48 h, stronger effect = higher value
# [22] = Rieske KO mouse fibroblast survival, CellTiter-Glo 72 h
# [23] = measured here: epithelial PC-3E GFP cell survival
# [24] = measured here: mesenchymal TEM4-18 mCherry cell survival
# [25] = measured here: relative caspase fold change +Dox/-Dox
# [26] = measured here: total cells with miR-34 induction, stronger effect = lower value
# [27] = measured here: total cells without miR-34 induction
# Chain of 6-phosphogluconate dehydrogenase, decarboxylating (Homo sapiens) (P52209 whole entry, looked up): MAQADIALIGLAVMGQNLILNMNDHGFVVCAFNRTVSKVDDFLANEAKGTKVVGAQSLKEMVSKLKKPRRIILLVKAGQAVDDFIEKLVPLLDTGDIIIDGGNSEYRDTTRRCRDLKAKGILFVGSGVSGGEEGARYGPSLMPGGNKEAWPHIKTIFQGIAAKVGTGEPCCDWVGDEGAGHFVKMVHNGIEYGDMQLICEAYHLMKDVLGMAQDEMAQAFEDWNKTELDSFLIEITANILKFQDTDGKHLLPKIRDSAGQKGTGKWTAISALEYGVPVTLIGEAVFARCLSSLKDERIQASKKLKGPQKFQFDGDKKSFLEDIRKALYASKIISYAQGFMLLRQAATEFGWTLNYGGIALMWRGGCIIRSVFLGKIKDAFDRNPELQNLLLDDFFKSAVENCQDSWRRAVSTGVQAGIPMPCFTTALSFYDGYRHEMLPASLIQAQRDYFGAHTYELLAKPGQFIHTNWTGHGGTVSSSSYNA
# Chain of Mitogen-activated protein kinase 7 (Homo sapiens) (Q13164 whole entry, looked up, the tested form may be a part): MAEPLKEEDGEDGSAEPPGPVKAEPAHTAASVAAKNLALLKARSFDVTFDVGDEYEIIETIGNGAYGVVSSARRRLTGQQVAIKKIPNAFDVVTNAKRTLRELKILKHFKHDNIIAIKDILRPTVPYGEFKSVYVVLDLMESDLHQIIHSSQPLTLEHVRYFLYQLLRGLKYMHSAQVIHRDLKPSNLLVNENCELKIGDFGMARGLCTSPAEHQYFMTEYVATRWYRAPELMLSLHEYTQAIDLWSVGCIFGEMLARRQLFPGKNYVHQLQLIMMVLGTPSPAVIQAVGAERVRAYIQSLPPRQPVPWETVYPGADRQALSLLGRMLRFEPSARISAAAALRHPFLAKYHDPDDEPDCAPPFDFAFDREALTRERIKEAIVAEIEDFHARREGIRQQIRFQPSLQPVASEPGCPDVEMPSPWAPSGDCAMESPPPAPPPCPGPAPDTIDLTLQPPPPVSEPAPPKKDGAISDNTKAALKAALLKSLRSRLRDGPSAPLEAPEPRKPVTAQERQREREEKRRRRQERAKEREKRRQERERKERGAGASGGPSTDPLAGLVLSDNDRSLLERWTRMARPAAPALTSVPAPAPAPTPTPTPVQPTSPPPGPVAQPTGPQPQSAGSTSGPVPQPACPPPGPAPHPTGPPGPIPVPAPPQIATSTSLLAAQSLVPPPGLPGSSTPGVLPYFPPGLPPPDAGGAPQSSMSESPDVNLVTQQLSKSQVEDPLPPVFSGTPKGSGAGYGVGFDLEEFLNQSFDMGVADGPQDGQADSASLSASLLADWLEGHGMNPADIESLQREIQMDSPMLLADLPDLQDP
# Chain of NAD(+) hydrolase SARM1 (Homo sapiens) (Q6SZW1 whole entry, looked up, the tested form may be a part): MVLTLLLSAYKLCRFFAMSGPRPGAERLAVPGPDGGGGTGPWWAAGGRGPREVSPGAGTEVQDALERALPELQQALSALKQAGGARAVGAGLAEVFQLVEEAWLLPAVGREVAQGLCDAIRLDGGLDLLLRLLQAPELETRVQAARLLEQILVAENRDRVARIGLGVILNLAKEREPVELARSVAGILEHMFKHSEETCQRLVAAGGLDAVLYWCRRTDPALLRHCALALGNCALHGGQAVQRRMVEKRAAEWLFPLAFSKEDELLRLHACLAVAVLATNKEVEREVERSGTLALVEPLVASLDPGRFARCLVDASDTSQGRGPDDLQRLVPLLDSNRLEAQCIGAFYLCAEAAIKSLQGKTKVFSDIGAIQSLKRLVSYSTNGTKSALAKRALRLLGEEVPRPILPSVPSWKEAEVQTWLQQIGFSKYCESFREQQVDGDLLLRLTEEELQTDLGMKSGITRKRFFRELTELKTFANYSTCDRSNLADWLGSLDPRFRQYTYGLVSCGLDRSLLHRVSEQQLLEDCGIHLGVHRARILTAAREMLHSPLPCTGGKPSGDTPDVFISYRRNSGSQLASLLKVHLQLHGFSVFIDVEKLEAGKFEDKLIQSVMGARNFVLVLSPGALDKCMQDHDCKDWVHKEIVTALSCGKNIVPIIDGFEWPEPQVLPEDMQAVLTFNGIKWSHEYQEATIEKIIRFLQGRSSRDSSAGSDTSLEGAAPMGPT
# Chain of ATP-dependent translocase ABCB1 (Homo sapiens) (P08183 whole entry, looked up): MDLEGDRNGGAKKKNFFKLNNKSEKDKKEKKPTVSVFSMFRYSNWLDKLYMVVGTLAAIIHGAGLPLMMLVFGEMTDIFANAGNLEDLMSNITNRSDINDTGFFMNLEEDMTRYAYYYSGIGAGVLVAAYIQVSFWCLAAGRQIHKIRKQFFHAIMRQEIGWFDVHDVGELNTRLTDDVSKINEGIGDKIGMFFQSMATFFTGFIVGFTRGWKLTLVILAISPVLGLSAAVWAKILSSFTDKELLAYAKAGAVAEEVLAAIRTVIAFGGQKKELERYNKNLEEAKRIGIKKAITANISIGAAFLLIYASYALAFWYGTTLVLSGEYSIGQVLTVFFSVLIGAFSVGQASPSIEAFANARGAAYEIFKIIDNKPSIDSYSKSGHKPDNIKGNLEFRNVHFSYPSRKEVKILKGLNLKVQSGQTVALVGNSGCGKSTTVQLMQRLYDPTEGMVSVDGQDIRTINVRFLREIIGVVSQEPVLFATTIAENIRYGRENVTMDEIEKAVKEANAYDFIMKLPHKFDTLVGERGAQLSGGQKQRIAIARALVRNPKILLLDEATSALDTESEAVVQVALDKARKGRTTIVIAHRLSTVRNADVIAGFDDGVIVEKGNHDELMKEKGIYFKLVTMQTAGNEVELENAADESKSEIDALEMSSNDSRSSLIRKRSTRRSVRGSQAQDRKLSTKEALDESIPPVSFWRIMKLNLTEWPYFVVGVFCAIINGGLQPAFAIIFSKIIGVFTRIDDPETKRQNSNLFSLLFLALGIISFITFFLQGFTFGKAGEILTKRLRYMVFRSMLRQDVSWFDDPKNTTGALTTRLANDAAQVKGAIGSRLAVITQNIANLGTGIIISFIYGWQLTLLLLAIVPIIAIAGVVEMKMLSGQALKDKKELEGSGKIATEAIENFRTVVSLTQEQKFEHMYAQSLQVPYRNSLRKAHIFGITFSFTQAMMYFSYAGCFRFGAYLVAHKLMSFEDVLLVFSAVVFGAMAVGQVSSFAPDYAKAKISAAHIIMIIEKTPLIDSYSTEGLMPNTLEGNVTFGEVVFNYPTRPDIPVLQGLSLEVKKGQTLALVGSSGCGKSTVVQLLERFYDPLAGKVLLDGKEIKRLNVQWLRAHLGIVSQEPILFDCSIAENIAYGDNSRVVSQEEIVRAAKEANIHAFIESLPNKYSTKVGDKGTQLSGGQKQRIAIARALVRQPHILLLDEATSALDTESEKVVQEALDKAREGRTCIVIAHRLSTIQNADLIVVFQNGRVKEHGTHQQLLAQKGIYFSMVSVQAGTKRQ
structure (smiles),measurement,setting,value
COc1cc2c(cc1OC)[C@@]13CCN4CC5=CCO[C@H]6CC(=O)N2[C@H]1[C@H]6[C@H]5C[C@H]43,parasite load remaining,[1],80.5% (inactive)
same,viability,[1],63.8%
same,inhibition,[2],7.74% (inactive)
same,remaining NAD,[3],10 nM (inactive)
same,luciferase signal,[4],76 AU (inactive)
CC(=O)O[C@H]1CC[C@@]2(C)[C@@H](CC[C@@H]3[C@@H]2CC[C@]2(C)C(=O)CC[C@@H]32)C1,inhibition,[2],0.969% (inactive)
C=CCN1CC[C@]23c4c5ccc(O)c4O[C@H]2C(=O)CC[C@@]3(O)[C@H]1C5,fluorescence slope change,[5],64.1% (active)
same,survival,[6],31.3 (inactive)
same,inhibition,[2],-2.77% (inactive)
same,remaining activity,[7],107% (inactive)
same,z-score,[8]; [21],0.056 (inactive) and 0.0574 (inactive)
same,z-score,[8]; [22],-0.112 and -0.417
same,remaining NAD,[3],10 nM (inactive)
same,luciferase signal,[4],32 AU (inactive)
same,z-score,[9],0.98 (inactive) and -0.48 (inactive) and 0.575 (inactive)
CC(C)CC(N(C)C)C1(c2ccc(Cl)cc2)CCC1 (configuration not stated),inhibition,[2],14.3% (inactive)
same,red/green cell ratio (normalised),[10],1.04 (inactive)
same,normalised cell number,[10]; [23],0.98
same,normalised cell number,[10]; [24],1.02
same,activity remaining,[11],121% (inactive)
same,z-score,[8]; [21],0.37 (inactive) and 0.394 (inactive)
same,z-score,[8]; [22],0.153 and 0.475
same,remaining NAD,[3],10 nM (inactive)
same,luciferase signal,[4],60 AU (inactive)
same,z-score,[9],-1.39 (inactive) and -1.34 (inactive) and -2.03 (inactive)
CCOP(=S)(OCC)Oc1nc(Cl)c(Cl)cc1Cl,inhibition,[2],-10.3% (inactive)
same,red/green cell ratio (normalised),[10],0.91 (inactive)
same,normalised cell number,[10]; [23],0.9
same,normalised cell number,[10]; [24],0.82
same,activity remaining,[11],79.3% (inactive)
same,fold change,[12]; stronger effect = lower value,0.887 (inactive)
same,fold change,[12]; [25],1.26
same,cell count,[12]; [26],8030
same,cell count,[12]; [27],9060
same,remaining NAD,[3],10 nM (inactive)
CC[N+]1(C)CCCC(OC(=O)C(O)(c2ccccc2)c2ccccc2)C1 (configuration not stated),fluorescence slope change,[5],17.6% (inactive)
same,inhibition,[13],-29.9%
same,score,[14],1.45
same,rescue above control,[15],-4.25
same,cytochrome c release ratio,[16],1.2
same,inhibition of aggregation,[17],91.6%
same,glutamate uptake change,[18],-17.4%
same,inclusion score,[19],2
same,aggregation suppression score,[20],1.25
same,survival,[6],2.83 (inactive)
same,parasite load remaining,[1],98.8% (inactive) and 137% (inactive)
same,viability,[1],99.5% and 99.4%
same,inhibition,[2],-2.23% (inactive)
same,red/green cell ratio (normalised),[10],0.98 (inactive)
same,normalised cell number,[10]; [23],1.12
same,normalised cell number,[10]; [24],1.1
same,activity remaining,[11],116% (inactive)
same,fold change,[12]; stronger effect = lower value,0.964 (inactive)
same,fold change,[12]; [25],1.14
same,cell count,[12]; [26],8700
same,cell count,[12]; [27],9020
same,z-score,[8]; [21],-0.637 (inactive)
same,z-score,[8]; [22],-0.323
same,luciferase signal,[4],84 AU (inactive)
O=C1C=C2C=C[C@@H]3C[C@@]2(O1)[C@H]1CCCCN31,parasite load remaining,[1],73.8% (inactive)
same,viability,[1],90.5%
same,inhibition,[2],6.02% (inactive)
same,red/green cell ratio (normalised),[10],0.9 (inactive)
same,normalised cell number,[10]; [23],1.21
same,normalised cell number,[10]; [24],1.09
same,activity remaining,[11],109% (inactive)
same,remaining NAD,[3],10 nM (inactive)
same,luciferase signal,[4],92 AU (inactive)
COc1cc([C@@H]2c3cc4c(cc3[C@@H](O)C3COC(=O)C32)OCO4)cc(OC)c1O (some centres not stated),inhibition,[2],4.81% (inactive)
same,red/green cell ratio (normalised),[10],1.06 (inactive)
same,normalised cell number,[10]; [23],0.29
same,normalised cell number,[10]; [24],0.31
same,activity remaining,[11],118% (inactive)
C=CCC1(C(C)CCC)C(=O)N=C(S)NC1=O (configuration not stated),inhibition,[13],1.58%
same,score,[14],1.49
same,rescue above control,[15],6.87
same,cytochrome c release ratio,[16],0.94
same,inhibition of aggregation,[17],42.9%
same,glutamate uptake change,[18],8.72%
same,inclusion score,[19],2
same,aggregation suppression score,[20],1.19
same,parasite load remaining,[1],21.5% (inactive)
same,viability,[1],101%
same,inhibition,[2],2.84% (inactive)
same,red/green cell ratio (normalised),[10],1.3 (inactive)
same,normalised cell number,[10]; [23],0.79
same,normalised cell number,[10]; [24],1.03
same,activity remaining,[11],110% (inactive)
same,fold change,[12]; stronger effect = lower value,0.918 (inactive)
same,fold change,[12]; [25],2.58
same,cell count,[12]; [26],11400
same,cell count,[12]; [27],12400
same,remaining NAD,[3],10 nM (inactive)
same,luciferase signal,[4],84 AU (inactive)
C[C@@H](N)[C@@H](O)c1ccccc1,parasite load remaining,[1],28.8% (inactive)
same,viability,[1],110%
same,inhibition,[2],-16.8% (inactive) and 9.51% (inactive)
same,red/green cell ratio (normalised),[10],0.97 (inactive)
same,normalised cell number,[10]; [23],1.13
same,normalised cell number,[10]; [24],1.1
same,activity remaining,[11],122% (inactive)
same,fold change,[12]; stronger effect = lower value,0.851 (inactive)
same,fold change,[12]; [25],1.36
same,cell count,[12]; [26],8010
same,cell count,[12]; [27],9410
same,z-score,[8]; [21],-0.426 (inactive)
same,z-score,[8]; [22],-0.509
COc1cc2c(cc1OC)C(C)NCC2 (configuration not stated),survival,[6],7.17 (inactive)
same,parasite load remaining,[1],65.2% (inactive) and 87.3% (inactive)
same,viability,[1],106% and 76.1%
same,inhibition,[2],-13.1% (inactive)
same,red/green cell ratio (normalised),[10],1.03 (inactive)
same,normalised cell number,[10]; [23],0.91
same,normalised cell number,[10]; [24],0.94
same,activity remaining,[11],101% (inactive)
same,fold change,[12]; stronger effect = lower value,0.83 (inactive)
same,fold change,[12]; [25],1.56
same,cell count,[12]; [26],9140
same,cell count,[12]; [27],11000
same,luciferase signal,[4],36 AU (inactive)
NCCc1c[nH]c2ccccc12,inhibition,[13],21.6%
same,score,[14],1.14
same,rescue above control,[15],-4.06
same,cytochrome c release ratio,[16],0.68
same,inhibition of aggregation,[17],21.6%
same,glutamate uptake change,[18],6.97%
same,inclusion score,[19],2
same,aggregation suppression score,[20],1.32
same,parasite load remaining,[1],148% (inactive)
same,viability,[1],88.3%
same,inhibition,[2],-12.7% (inactive)
same,red/green cell ratio (normalised),[10],1.06 (inactive)
same,normalised cell number,[10]; [23],0.86
same,normalised cell number,[10]; [24],0.92
same,activity remaining,[11],113% (inactive)
same,remaining activity,[7],89.5% (inactive)
same,fold change,[12]; stronger effect = lower value,1.02 (inactive)
same,fold change,[12]; [25],1.42
same,cell count,[12]; [26],9290
same,cell count,[12]; [27],9110
same,luciferase signal,[4],44 AU (inactive)
same,z-score,[9],0.19 (inactive)
CC1=C(O)C(=O)C=C2C1=CC=C1[C@@]2(C)CC[C@@]2(C)[C@@H]3C[C@](C)(C(=O)O)CC[C@]3(C)CC[C@]12C,inhibition,[2],-29.5% (inactive)
same,red/green cell ratio (normalised),[10],0.62 (inactive)
same,normalised cell number,[10]; [23],0.09
same,normalised cell number,[10]; [24],0.05
same,activity remaining,[11],122% (inactive)
same,fold change,[12]; stronger effect = lower value,0.911 (inactive)
same,fold change,[12]; [25],1.02
same,cell count,[12]; [26],948
same,cell count,[12]; [27],1040
same,luciferase signal,[4],360 AU (inactive)
